Data published in article PMC5913336, “True equilibrium measurement of transcription factor-DNA binding affinities using automated polarization microscopy”.

target: T1, Pan (Drosophila melanogaster, UniProt P91943 258-356); assay: FP; 33 mM phosphate pH 7.0, 90 mM NaCl, 0.01% Tween 20, 0.1 mM DTT, 0.5% agarose; room temperature; conditions: tags: N-GST (pGEX-6P-1, kept); dsDNA, one strand shown
T1 sequence: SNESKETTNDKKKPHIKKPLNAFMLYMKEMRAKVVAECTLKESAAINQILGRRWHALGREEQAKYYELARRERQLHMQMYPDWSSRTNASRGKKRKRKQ

Sequence | binding signal
AGTCTTCGATAAA | 7.5 Kd / Kd of best base at the position
ACTCTTTGATAAA | 1.97 Kd / Kd of best base at the position
AGTCTTTGTTAAA | 4.66 Kd / Kd of best base at the position
